# According to the antibiotic and cytotoxicity screens of Wong et al. (2023):
# Screen size: about 39,000 compounds; about 3,300 (8.5%) were called active. The full list was thinned out, with actives kept by preference.
# System: HepG2
# Test: cytotoxicity call (relative viability < 0.9)
# Settings: 10 µM
row,Structure (SMILES),cytotoxicity call
1,CCCN(C)C[C@H]1OCCCC[C@@H](C)Oc2ccc(NC(=O)Nc3ccc(C(F)(F)F)cc3)cc2C(=O)N([C@H](C)CO)C[C@H]1C,inactive
2,C[C@H]1O[C@@H](OC(=O)[C@]23CCC(C)(C)C[C@H]2C2=CC[C@H]4[C@@]5(C)CC[C@H](O[C@@H]6O[C@H](C(=O)O)[C@@H](O)[C@H](O[C@@H]7OC[C@@H](O)[C@H](O)[C@H]7O)[C@H]6O[C@@H]6O[C@H](CO)[C@H](O)[C@H](O)[C@H]6O)[C@@](C)(C=O)[C@@H]5CC[C@@]4(C)[C@]2(C)C[C@H]3O)[C@H](O[C@H]2O[C@@H](CO)[C@@H](O)[C@@H](O)[C@@H]2O)[C@@H](O)[C@H]1O[C@@H]1O[C@H](C)[C@@H](O[C@H]2OC[C@@H](O)[C@@H](O)[C@@H]2O)[C@H](O)[C@@H]1O,inactive
3,C[C@H]1CN([C@@H](C)CO)C(=O)c2cccc(NS(=O)(=O)c3ccccc3)c2O[C@H]1CN(C)Cc1ccc(Cl)c(Cl)c1,inactive
4,C[C@@H]1CN([C@H](C)CO)C(=O)c2cccc(NC(=O)c3ccncc3)c2O[C@@H]1CN(C)Cc1ccc(-c2ccccc2)cc1,inactive
5,C[C@H](CO)N1C[C@H](C)[C@H](CN(C)Cc2ccccc2)OCCCC[C@H](C)Oc2ccc(NC(=O)Nc3ccccc3)cc2C1=O,inactive
6,C[C@@H]1CN([C@@H](C)CO)C(=O)c2cccc(NC(=O)Nc3ccc(C(F)(F)F)cc3)c2O[C@H]1CN(C)C(=O)Nc1ccc2c(c1)OCO2,inactive
7,C[C@@H](NCCC(c1ccccc1)c1ccccc1)c1ccccc1,active
8,CO[C@H]1CN(C)C(=O)c2cc(NS(=O)(=O)c3cn(C)cn3)ccc2OC[C@@H](C)N(CC2CC2)C[C@@H]1C,inactive
9,C#CC1(OC(C)=O)CCC2C3CCC4=CC(OC(C)=O)CCC4C3CCC21C (centres undefined),active
10,COc1ccc(S(=O)(=O)N2C[C@H](O)COC[C@@H]3O[C@@H](CC(=O)N[C@@H]4CCN(Cc5ccccc5)C4)CC[C@H]32)cc1,inactive
11,Nc1nnc(N[C@H]2CCCCNC2=O)[nH]1,inactive
12,C[C@@H]1CN([C@H](C)CO)C(=O)CCCn2cc(nn2)CO[C@@H]1CN(C)C(=O)c1cc(-c2ccccc2)on1,inactive
13,C[C@@H]1CCCCO[C@@H](CN(C)Cc2ccc(C(F)(F)F)cc2)[C@@H](C)CN([C@H](C)CO)C(=O)c2cc(NC(=O)Nc3ccc4c(c3)OCO4)ccc2O1,inactive
14,CO[C@H]1/C=C\C=C(/C)C(=O)NC2=CC(=O)C(NCCN(C)C)=C(C[C@@H](C)C[C@H](OC)[C@H](O)[C@@H](C)/C=C(\C)[C@@H]1OC(N)=O)C2=O,active
15,C[C@@H]1CCCCO[C@@H](CN(C)S(C)(=O)=O)[C@H](C)CN([C@@H](C)CO)C(=O)c2cc(N(C)C)ccc2O1,inactive
16,C[C@@H]1CCCCO[C@H](CN(C)C(=O)CCCN(C)C)[C@H](C)CN([C@@H](C)CO)C(=O)c2cc(NC(=O)Nc3ccc(C(F)(F)F)cc3)ccc2O1,inactive
17,CCCNC(=O)N[C@@H]1CC[C@@H](CC(=O)N2CCN(C)CC2)O[C@@H]1CO,inactive
18,C#CC1(OC(C)=O)CCC2C3CCC4=CC(=NO)CCC4C3CCC21CC (centres undefined),active
19,O=C(C[C@@H]1C[C@H]2c3cc(NC(=O)Nc4ccccc4)ccc3O[C@H]2[C@H](CO)O1)NCCN1CCCCC1,inactive
20,O=C(C[C@@H]1C=C[C@H](NC(=O)C2CC2)[C@H](CO)O1)NCCCN1CCOCC1,inactive
21,C[C@@H]1CCCCO[C@@H](CN(C)S(=O)(=O)c2ccccc2)[C@@H](C)CN([C@@H](C)CO)C(=O)c2cc(NC(=O)Nc3ccc(C(F)(F)F)cc3)ccc2O1,inactive
22,C[C@H]1CCCCO[C@H](CN(C)Cc2ccc(C(F)(F)F)cc2)[C@@H](C)CN([C@@H](C)CO)C(=O)c2cc(NC(=O)Nc3ccc4c(c3)OCO4)ccc2O1,active
23,COC1C(O)CC(=O)OC(C)CC=CC=CC(O)C(C)CC(CC=O)C1OC1OC(C)C(OC2CC(C)(O)C(OC(=O)CC(C)C)C(C)O2)C(N(C)C)C1O (centres undefined) [KITASAMYCINS [A1 shown] ],inactive
24,COc1ccc(NC(=O)N(C)C[C@H]2OCCCC[C@@H](C)Oc3ccc(NC(=O)Cc4ccccc4)cc3C(=O)N([C@H](C)CO)C[C@@H]2C)cc1,inactive
25,C[C@@H]1CN([C@H](C)CO)C(=O)c2c(c3ccccc3n2C)-c2ccccc2CO[C@H]1CN(C)Cc1ccc2c(c1)OCCN2C,inactive
26,C[C@@H]1CCCCO[C@H](CN(C)C(=O)c2ccccc2)[C@@H](C)CN([C@H](C)CO)C(=O)c2cc(NC(=O)Nc3ccccc3)ccc2O1,inactive
27,C[C@@H]1CCCCO[C@H](CN(C)S(=O)(=O)c2ccc(F)cc2)[C@@H](C)CN([C@@H](C)CO)C(=O)c2cc(NC(=O)C3CCCCC3)ccc2O1,inactive

row,Structure (SMILES),cytotoxicity call
1,C[C@@H]1CN([C@H](C)CO)C(=O)c2cc(NC(=O)C3CCCCC3)ccc2O[C@@H](C)CCCCO[C@H]1CN(C)Cc1ccc(C(F)(F)F)cc1,inactive
2,COc1ccc(NC(=O)Nc2ccc3c(c2)[C@H]2C[C@H](CC(=O)N4CCN(C)CC4)O[C@@H](CO)[C@H]2O3)cc1,inactive
3,COCCCNC(=O)[C@@]1(Sc2ccc(C)cc2)CC(=O)N(Cc2cc(C(F)(F)F)cc(C(F)(F)F)c2)[C@@H]1c1ccc(CO)cc1I,inactive
4,CC1CCC2C(C)C(OC(=O)CCC(=O)O)OC3OC4(C)CCC1C32OO4 (centres undefined),active
5,C[C@@H]1CN([C@@H](C)CO)C(=O)c2cc(NC(=O)Nc3cccc4ccccc34)ccc2O[C@@H](C)CCCCO[C@H]1CN(C)Cc1ccc(C(F)(F)F)cc1,inactive
6,C[C@@H]1CCCCO[C@@H](CN(C)C(=O)c2ccccc2)[C@@H](C)CN([C@H](C)CO)C(=O)c2cc(NC(=O)Nc3cccc4ccccc34)ccc2O1,inactive
7,CC(C)NC(=O)Nc1ccc2c(c1)C(=O)N([C@@H](C)CO)C[C@H](C)[C@@H](CN(C)Cc1ccc(Cl)c(Cl)c1)OCCCC[C@H](C)O2,inactive
8,C[C@H](CO)N1C[C@H](C)[C@@H](CN(C)Cc2ccc(Oc3ccccc3)cc2)Oc2c(NS(=O)(=O)c3ccc(F)cc3)cccc2C1=O,inactive
9,CC(C)(C)CC(C)(C)c1ccc(O)c(Cc2ccc(Cl)cc2Cl)c1,active
10,COc1ccc(S(=O)(=O)Nc2ccc3c(c2)C(=O)N([C@H](C)CO)C[C@H](C)[C@@H](CN(C)S(=O)(=O)c2cccs2)O3)cc1,inactive
11,COc1ccc(S(=O)(=O)N(C)C[C@H]2Oc3ccc(NS(=O)(=O)c4cccs4)cc3C(=O)N([C@H](C)CO)C[C@H]2C)cc1,inactive
12,Nc1ncnc2c1ncn2C1OC(CO)C(O)C1O (centres undefined),inactive
13,CCn1c(=O)cc(N2CCC(C)CC2)[nH]c1=O,inactive
14,C[C@H]1O[C@@H](O[C@H]2[C@@H](O)C[C@H](O[C@H]3[C@@H](O)C[C@H](O[C@H]4CC[C@@]5(C)[C@H](CC[C@@H]6[C@@H]5C[C@@H](O)[C@]5(C)[C@@H](C7=CC(=O)OC7)CC[C@]65O)C4)O[C@@H]3C)O[C@@H]2C)C[C@H](O)[C@@H]1O,active
15,C[C@H]1CCCCO[C@H](CN(C)Cc2ccc3c(c2)OCO3)[C@@H](C)CN([C@@H](C)CO)C(=O)c2cc(NC(=O)CCC(F)(F)F)ccc2O1,inactive
16,NC(Cc1cc(I)c(Oc2ccc(O)c(I)c2)c(I)c1)C(=O)[O-].[Na+] [LIOTHYRONINE (L- isomer) SODIUM ],active
17,COC(=O)[C@H]1c2cc3c(c(O)c2[C@@H](O[C@@H]2O[C@H](C)[C@H](OC)[C@](C)(OC)[C@@H]2OC)C[C@@]1(C)O)C(=O)c1c(O)cc2c(c1C3=O)O[C@H]1O[C@@]2(C)[C@@H](O)[C@H](N(C)C)[C@@H]1O,active
18,Cc1noc(C)c1NC(=O)Nc1ccc2c(c1)CC(=O)N([C@H](C)CO)C[C@H](C)[C@H](CN(C)CC1CC1)O2,inactive
19,C=CCN(C#N)c1nc(N(C)C)nc(N(C)C)n1,inactive
20,C[C@H](NC(=O)C[C@@H]1CC[C@H](NC(=O)CN2CCOCC2)[C@@H](CO)O1)c1ccccc1,inactive
21,COCC#Cc1ccc2c(c1)O[C@@H](CN(C)S(=O)(=O)c1ccc(C)cc1)[C@@H](C)CN([C@@H](C)CO)S2(=O)=O,inactive
22,CNC(=O)c1ccc2c(c1)OCO2,inactive
23,C[C@H](CO)N1C[C@H](C)[C@@H](CN(C)C(=O)Nc2ccc(N3CCN(C)CC3)cc2)OCc2cnnn2CCCC1=O,inactive
24,COc1ccccc1N1CCN(c2ncc(C(=O)N3CCN(c4cccc(Cl)c4)CC3)c3ccccc23)CC1,inactive
25,C[C@@H]1CN([C@H](C)CO)C(=O)Cc2cc(NS(=O)(=O)c3cccs3)ccc2O[C@H]1CN(C)Cc1ccc(Cl)c(Cl)c1,inactive
26,COc1ccc(CN(C)C[C@H]2OCCCC[C@H](C)Oc3ccc(NS(=O)(=O)c4ccc(C)cc4)cc3C(=O)N([C@H](C)CO)C[C@H]2C)cc1,inactive
27,Cc1ccc(S(=O)(=O)N(C)C[C@@H]2Oc3ccc(NC(=O)Nc4ccc(C(F)(F)F)cc4)cc3CC(=O)N([C@@H](C)CO)C[C@H]2C)cc1,active
